{
  "source": "PubChem BioAssay",
  "note": "Records with an inconclusive call do not appear. The source made the active and inactive calls. Unless noted, cut-off not given; nearly all actives show AC50 up to about 23 µM.",
  "data": [
    {"test": "growth inhibition of DIPG glioma cells, dose response, cell-based, SU-DIPG-IV, MIPE4.0, CellTiter-Glo, qHTS (AID 1347063; cut-off not given, nearly all actives have AC50 up to about 30 µM;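 further: compound exposure lasted 48 hours before the viability readout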)", "details": "SU-DIPG-IV viability, CellTiter-Glo ATP luminescence", "values": [
      {"smiles": "CC(C)(CO)[C@@H](O)C(=O)NCCC(=O)O", "outcome": "inactive"},
      {"smiles": "CN1C(C(=O)Nc2ccccn2)=C(O)c2sc(Cl)cc2S1(=O)=O", "outcome": "inactive"},
      {"smiles": "CC(=O)NC(CS)C(=O)O", "note": "(centres undefined)", "outcome": "inactive"},
      {"smiles": "CC(NCCc1ccc(O)cc1)C(O)c1ccc(O)cc1", "note": "(centres undefined)", "outcome": "inactive"},
      {"smiles": "CN(C)CC[C@H](c1ccc(Cl)cc1)c1ccccn1", "outcome": "inactive"},
      {"smiles": "COc1ccc(C2Sc3ccccc3N(CCN(C)C)C(=O)C2OC(C)=O)cc1", "note": "(centres undefined)", "outcome": "inactive"},
      {"smiles": "CC(C)=CCC/C(C)=C/CC/C(C)=C/CC/C(C)=C/CC/C(C)=C/CC/C(C)=C/CC/C(C)=C/CC/C(C)=C/CC/C(C)=C/CO", "outcome": "inactive"}
    ]},
    {"test": "growth inhibition of DIPG glioma cells, dose response, cell-based, SU-DIPG-XIII, MIPE5.0, CellTiter-Glo, qHTS (AID 1347064);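 on AC50: cells exposed to compound for 48 hours before the viability read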", "details": "SU-DIPG-XIII viability, CellTiter-Glo ATP luminescence", "values": [
      {"smiles": "CC[C@]1(O)CC2CN(CCc3c([nH]c4ccccc34)[C@@](C(=O)OC)(c3cc4c(cc3OC)N(C)[C@H]3[C@@](O)(C(=O)OC)[C@H](OC(C)=O)[C@]5(CC)C=CCN6CC[C@]43[C@@H]65)C2)C1", "note": "(some centres undefined)", "AC50": "0.0833 µM (active)"},
      {"smiles": "OC[C@@H](O)[C@@H](O)[C@H](O)[C@@H](O)CO", "outcome": "inactive"},
      {"smiles": "COC(=O)/C=C/C(=O)OC", "outcome": "inactive"},
      {"smiles": "O=c1ccn([C@@H]2O[C@H](CO)[C@@H](O)[C@H]2O)c(=O)[nH]1", "outcome": "inactive"},
      {"smiles": "N#C[C@@H]1C[C@@H]2C[C@@H]2N1C(=O)[C@@H](N)C12CC3CC(CC(O)(C3)C1)C2", "outcome": "inactive"},
      {"smiles": "Cc1coc2c1C(=O)C(=O)c1c-2ccc2c1CCCC2(C)C", "AC50": "5.9 µM (active)"},
      {"smiles": "COC1=C(OC)C(=O)C(C/C=C(\\C)CC/C=C(\\C)CC/C=C(\\C)CC/C=C(/C)CC/C=C(\\C)CC/C=C(\\C)CC/C=C(\\C)CC/C=C(\\C)CC/C=C(\\C)CCC=C(C)C)=C(C)C1=O", "outcome": "inactive"},
      {"smiles": "C[C@H]1COC2=C1C(=O)C(=O)c1c2ccc2c1CCCC2(C)C", "AC50": "18.6 µM (active)"},
      {"smiles": "CC[C@@]1(O)C(=O)OCc2c1cc1n(c2=O)Cc2cc3cc(O)ccc3nc2-1", "AC50": "0.0661 µM (active)"},
      {"smiles": "N#CC(c1ccc(Cl)cc1)c1c(Cl)cc(-n2ncc(=O)[nH]c2=O)cc1Cl", "note": "(centres undefined)", "outcome": "inactive"},
      {"smiles": "COc1ccc2nc3cc(Cl)ccc3c(Nc3cc(CN4CCCC4)c(O)c(CN4CCCC4)c3)c2n1", "AC50": "13.2 µM (active)"},
      {"smiles": "CC(C)C(C)/C=C/C(C)C1CCC2C3=CC=C4CC(O)CCC4(C)C3CCC21C", "note": "(centres undefined)", "outcome": "inactive"},
      {"smiles": "CC(C)(CO)[C@@H](O)C(=O)NCCC(=O)O", "outcome": "inactive"},
      {"smiles": "CN[C@@H]1[C@H](O[C@H]2[C@H](O[C@@H]3[C@@H](O)[C@H](O)[C@@H](N=C(N)N)[C@H](O)[C@H]3N=C(N)N)O[C@@H](C)[C@]2(O)C=O)O[C@@H](CO)[C@H](O)[C@H]1O", "outcome": "inactive"},
      {"smiles": "Cc1c(-c2cnccn2)ssc1=S", "AC50": "10.5 µM (active)"},
      {"smiles": "Cc1cc2nc3c(=O)[nH]c(=O)nc-3n(CC(O)C(O)C(O)CO)c2cc1C", "note": "(centres undefined)", "outcome": "inactive"},
      {"smiles": "N[C@@H](CC(=O)N1CCn2c(nnc2C(F)(F)F)C1)Cc1cc(F)c(F)cc1F", "outcome": "inactive"}
    ]}
  ]
}
